Here are results for 42 molecules from article PMC4336329 (PLoS ONE, 2015).

About 2,200 (0.71%) of roughly 310,000 compounds showed an effect of 50% or more. The effect is printed as a negative number. This excerpt belongs to a sample that is enriched for strong results.

The target in this assay is human ether-à-go-go-related gene (hERG) potassium channel (human, UniProt Q12809). Nature of the assay: primary screen, population patch clamp on CHO cells stably expressing hERG; higher = less effect of the substance.
Sequence of human ether-à-go-go-related gene (hERG) potassium channel (Q12809 whole entry, looked up): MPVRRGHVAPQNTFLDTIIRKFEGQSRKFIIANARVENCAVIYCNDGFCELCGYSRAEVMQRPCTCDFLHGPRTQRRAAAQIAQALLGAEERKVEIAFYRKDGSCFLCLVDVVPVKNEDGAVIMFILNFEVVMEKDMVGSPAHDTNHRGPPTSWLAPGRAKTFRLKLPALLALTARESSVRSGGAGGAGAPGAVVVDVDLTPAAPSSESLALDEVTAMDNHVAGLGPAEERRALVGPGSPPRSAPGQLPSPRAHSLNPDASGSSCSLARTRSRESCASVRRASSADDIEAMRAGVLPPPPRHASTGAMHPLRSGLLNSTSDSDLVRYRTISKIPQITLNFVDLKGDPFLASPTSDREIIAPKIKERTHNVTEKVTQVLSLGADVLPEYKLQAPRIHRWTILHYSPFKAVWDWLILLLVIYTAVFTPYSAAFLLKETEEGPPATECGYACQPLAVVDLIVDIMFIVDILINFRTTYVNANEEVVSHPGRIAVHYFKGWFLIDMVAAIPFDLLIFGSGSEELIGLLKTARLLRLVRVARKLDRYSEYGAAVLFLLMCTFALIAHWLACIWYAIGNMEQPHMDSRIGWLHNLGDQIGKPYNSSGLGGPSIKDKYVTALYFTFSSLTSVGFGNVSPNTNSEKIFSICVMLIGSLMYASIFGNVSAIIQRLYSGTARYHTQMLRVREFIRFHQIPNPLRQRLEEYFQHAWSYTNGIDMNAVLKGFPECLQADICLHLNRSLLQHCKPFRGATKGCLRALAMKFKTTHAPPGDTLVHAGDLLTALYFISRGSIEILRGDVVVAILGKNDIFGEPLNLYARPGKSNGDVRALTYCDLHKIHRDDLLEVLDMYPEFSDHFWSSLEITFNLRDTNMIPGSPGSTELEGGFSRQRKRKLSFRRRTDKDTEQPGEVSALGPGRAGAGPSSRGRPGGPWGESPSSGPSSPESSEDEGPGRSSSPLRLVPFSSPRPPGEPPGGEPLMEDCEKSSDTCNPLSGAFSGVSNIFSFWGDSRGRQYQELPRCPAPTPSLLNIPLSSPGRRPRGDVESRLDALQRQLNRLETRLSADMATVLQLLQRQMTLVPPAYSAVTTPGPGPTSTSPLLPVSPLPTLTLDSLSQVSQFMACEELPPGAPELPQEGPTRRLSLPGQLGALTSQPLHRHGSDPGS
With `COCCNC(=O)C(c1cccs1)N(C(=O)Cn1nnc2ccccc21)c1ccccc1` (stereo not drawn), the “hERG current change (%, negative = inhibition) at 1uM” value worked out at 2.32%. The result for `O=c1[nH]c(CN2CCN(S(=O)(=O)/C=C/c3ccccc3)CC2)nc2ccccc12` reads -18.2%; that for `CCN(CC(=O)NCc1cccs1)C(=O)c1ccc(-c2ccccc2F)o1`, -7.69%. Regarding `Br.CC1CC(C)CN(CC(=O)c2ccc(OC(F)F)cc2)C1` (stereo not drawn), the “hERG current change (%, negative = inhibition) at 1uM” value is given as -96.1%. The value for `FC(F)(F)c1ccncc1-c1nnc(C2CCCCC2)o1` was 15.5%; that for `CC1CC(C)CN(C(=S)SCc2nc(N)nc(Nc3ccccc3)n2)C1` (stereo not drawn) was 7.72%. The result for `COc1ccc(C(=O)NC(=S)NCc2ccco2)cc1` reads 15%. On to `O=C(CN1CCN(CC(=O)Nc2ccc(-c3ccccc3)cc2)CC1)Nc1ccc(F)cc1`, for which the “hERG current change (%, negative = inhibition) at 1uM” value was determined as -13.7%. The result for `Br.N=C1c2ccccc2CN1c1ccc(N2CCOCC2)c(S(=O)(=O)Nc2ccc(Cl)cc2)c1` reads -89.2%. The result for `O=C(CN1CCN(Cc2ccc(Cl)cc2)C1=O)NCCCN1CCOCC1` reads 4.56%; that for `COc1cc(NC(=O)CCN2CCN(C/C=C/c3ccccc3)CC2)cc(OC)c1`, -36.8%; that for `Fc1cccc(CCN2CCNC[C@@H]2CC2CCCCC2)c1`, 1.12%. For `Cc1cccc(NC(=O)/C(=C\c2cccs2)NC(=O)c2ccccc2)c1`, the “hERG current change (%, negative = inhibition) at 1uM” value was -65.1%. On to `CCOC(=O)C1CCN(C2CCN(C(=O)c3oc4c(C)c(C)ccc4c3C)CC2)CC1`, for which the “hERG current change (%, negative = inhibition) at 1uM” value is recorded as -15.6%. The result for `Cc1cc(S(=O)(=O)Nc2ccc(C(=O)NCCCN3CCOCC3)cc2)ccc1F` reads 19.8%; that for `Clc1ccc(-c2nnc(NCCN3CCCC3)c3ccccc23)cc1`, -55.1%. As to `Cc1cc2oc(=O)cc(CN3CCC(C)CC3)c2cc1C`, the “hERG current change (%, negative = inhibition) at 1uM” value worked out at 12.8%. As to `Cc1c(-c2ccccc2)oc2c(C(=O)OCC(=O)Nc3cccc(F)c3)cccc2c1=O`, the “hERG current change (%, negative = inhibition) at 1uM” value is reported as 5.94%.

On to `Cc1ccc(OC(F)F)c(NC(=O)Nc2ccc3c(c2)OCO3)c1`, for which the “hERG current change (%, negative = inhibition) at 1uM” value is listed as 19.9%.

`COc1ccc(CCNCC(O)COc2c(C)cccc2C)cc1OC.O=C(O)C(=O)O` (stereo not drawn): the “hERG current change (%, negative = inhibition) at 1uM” value is 7.9%.

For the molecule `O=C(O)C(C(O)c1ccc([N+](=O)[O-])cc1)[n+]1ccccc1.[Br-]` (stereo not drawn), the “hERG current change (%, negative = inhibition) at 1uM” value was found to be 18.1%.

For `Cc1ccc2c(c1)c1c(c(=O)n(-c3ccccc3C)c(=O)n1CC(=O)NCC1CCCO1)n2C` (stereo not drawn), the “hERG current change (%, negative = inhibition) at 1uM” value came out at 0.188%. The value for `COc1cc(S(=O)(=O)N2CCN(C)CC2)ccc1Cl` was 14.8%. Regarding `CCOc1cc([N+](=O)[O-])cc(/C=C2/NC(=O)N(Cc3ccccc3F)C2=O)c1O`, the “hERG current change (%, negative = inhibition) at 1uM” value is recorded as 4.45%. As for `CN(C)C(=O)CSc1nc2ccccc2n1Cc1ccccc1`, the “hERG current change (%, negative = inhibition) at 1uM” value was 4.73%. On to `Cl.OC(CN1C2=NCCCN2c2ccccc21)c1ccc(Br)cc1` (stereo not drawn), for which the “hERG current change (%, negative = inhibition) at 1uM” value was -86.2%. Regarding `CSc1ccc(C(=O)C2CCCN(Cc3cccc4nccnc34)C2)cc1` (stereo not drawn), the “hERG current change (%, negative = inhibition) at 1uM” value is listed as -82%.

`CCOC(=O)C1=C[C@]2(CC)CCCN3CCc4c(n1c1ccccc41)[C@@H]32`: the “hERG current change (%, negative = inhibition) at 1uM” value is on record as -95.5%. Regarding `N#Cc1cc([N+](=O)[O-])ccc1N1CCCC1`, the “hERG current change (%, negative = inhibition) at 1uM” value is given as -12.3%. The value for `Cc1ccccc1Cn1c(C)nc2ccccc21` was 10.4%; that for `CCN(CC)c1ccc(C2NC(=O)NC(C)=C2C(=O)Nc2ccccc2)cc1` (stereo not drawn) was 17.3%; that for `O=C(C1CCN(C2CCN(C/C(Cl)=C/c3ccccc3)CC2)CC1)N1CCOCC1` was -33.8%.

Take `Cc1cc(NC(=O)c2ccc(Cl)cc2)n(-c2ccccc2)n1`: the “hERG current change (%, negative = inhibition) at 1uM” value is reported as 13.6%.

With `COc1ccc(C(=O)NNC(=O)C(=O)NC2CCCCC2)cc1`, the “hERG current change (%, negative = inhibition) at 1uM” value was 4.11%. In the case of `COc1ccc(C2/C=C\CN(C(=O)c3ccc(C)cc3)[C@H](Cc3ccccc3)C(=O)N2Cc2ccc(F)cc2)cc1` (stereo partly drawn), the “hERG current change (%, negative = inhibition) at 1uM” value came out at 11.8%. For the molecule `CCCOC(=O)c1ccc(NS(=O)(=O)c2cccs2)cc1`, the “hERG current change (%, negative = inhibition) at 1uM” value was 8.05%. The result for `CCOC(=O)c1ccc(NCc2cccnc2)cc1` reads 8.24%; that for `CCOC(=O)c1c(NCc2ccccc2)n[nH]c1C`, 4.96%; that for `COc1ccccc1N1CCN(C(=O)C(OC(C)=O)c2ccccc2)CC1` (stereo not drawn), 11.8%. Turning to `CN(c1ccc(OCC(=O)NCc2cccnc2)cc1)S(=O)(=O)c1ccc(Cl)cc1`, the “hERG current change (%, negative = inhibition) at 1uM” value is on record as -4.28%. With `COc1ccc(CN2C3CCC2CC(NC(=O)c2cccc(F)c2)C3)cc1` (stereo not drawn), the “hERG current change (%, negative = inhibition) at 1uM” value is on record as -81.1%.

On to `C=CCNC(=O)C1CCN(c2ccc(S(=O)(=O)N3CCOCC3)cc2[N+](=O)[O-])CC1`, for which the “hERG current change (%, negative = inhibition) at 1uM” value is -2.79%.
